In the library only some 19% were active in any assay of this set; here they are far more common.
TDP1 cell noCPT = qHTS for Inhibitors of human tyrosyl-DNA phosphodiesterase 1 (TDP1): qHTS in cells in absence of CPT. hit rate 15% among 420,000. DT40 Tdp1-/- hTDP1 cells, no CPT, ATP luminescence, 48 h. Potency, µM (top dose mostly 46.2 µM), without a hit: at the top dose activity change, negative = growth inhibition, most hits filed as inhibitors; also: nearly all actives have a fitted effect of over 55% in size
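Readout: luminescence from CellTiter-Glo after 30 min in the dark at RT. Cells: DT40 Tdp1-/- with stable hTDP1, 400/well. Exposure: compounds alone, ≥48 hr, 37 °C.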
RORg inh = inhibitors of mouse ROR gamma transcriptional activity; hit rate 5.4% among 310,000; Drosophila S2 Gal4-RORgamma UAS-luciferase reporter, 20 h; P51450; AID 2551; Potency, µM (highest dose often 53.6 µM), for the others: at the highest dose activity change, negative = inhibition, most hits filed as inhibitors; also: nearly all actives have a fitted effect of over 60% in size
Target sequence (P51450 whole entry, looked up, the tested form may be a part): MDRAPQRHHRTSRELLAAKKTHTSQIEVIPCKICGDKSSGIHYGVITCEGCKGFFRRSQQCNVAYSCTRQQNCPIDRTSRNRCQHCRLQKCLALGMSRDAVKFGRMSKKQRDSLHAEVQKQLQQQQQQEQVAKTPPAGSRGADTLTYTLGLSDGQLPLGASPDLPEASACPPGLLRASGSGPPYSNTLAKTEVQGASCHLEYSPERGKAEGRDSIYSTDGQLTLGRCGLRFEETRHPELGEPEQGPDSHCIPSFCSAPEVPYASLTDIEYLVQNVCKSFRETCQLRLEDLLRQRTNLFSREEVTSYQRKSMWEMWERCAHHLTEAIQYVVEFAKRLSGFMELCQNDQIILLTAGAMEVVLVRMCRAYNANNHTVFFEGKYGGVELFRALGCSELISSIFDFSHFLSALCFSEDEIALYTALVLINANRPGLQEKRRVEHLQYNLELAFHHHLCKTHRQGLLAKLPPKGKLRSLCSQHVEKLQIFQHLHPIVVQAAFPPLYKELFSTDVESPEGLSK
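In this cell-based reporter format, copper sulfate (700 uM final) drives Gal4–ROR gamma fusion expression from a metallothionein promoter in Drosophila Schneider cells; compounds preincubated 1 hr, reporter read after 20 hr at ambient temperature.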
VP16 counter = inhibits Gal4-VP16 luciferase reporter, ROR gamma counter-screen; Drosophila S2 Gal4-VP16 UAS-luciferase, luminescence, 20 h; Potency, µM (titrated, usually from 53.6 µM), for the others: at the highest dose activity, negative = inhibition, most hits filed as inhibitors; AID 2546; hit rate 3.5% among 310,000;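 also: Gal4-VP16 expression switched on by copper sulfate through the metallothionein promoter; nearly all actives have a fitted effect of over 50% in size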
DT40 TDP1 CPT = growth inhibition of DT40 Tdp1-/-;hTDP1 cells with camptothecin (screen for TDP1 inhibitors); chicken DT40 Tdp1-/-;hTDP1 cells + 20 nM CPT, ATP luminescence, 48 h; Potency, µM (doses to about 46.2 µM), inactives show at the highest dose activity change, negative = growth inhibition, hits mostly inhibitors; hit rate 12% among 420,000; AID 686979; also: nearly all actives have a fitted effect of over 55% in size
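Chicken DT40 Tdp1-/- cells stably complemented with human TDP1 were seeded at 400 cells/well in medium containing 20 nM camptothecin, exposed to pin-transferred compounds, and grown at 37 °C for at least 48 hr. Viability was read as ATP luminescence.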
TDP1 block = blocks human tyrosyl-DNA phosphodiesterase 1 | Q9NUW8 | hit rate 0.28% among 350,000 | Potency, µM (doses to about 130 µM), without a hit: top-dose activity change, negative = inhibition, hits mostly inhibitors | recombinant TDP1, AlphaScreen DNA substrate cleavage; also: nearly all actives have a fitted effect of over 40% in size
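Tdp1 1 nM final; 15 min RT w/ cpd; substrate 15 nM, 5 min; beads 10 ug/ml, 10 min; AlphaScreen read. Neg ctrl: no enzyme.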
* marks the source's active call; other numbers are inactive results. Calls follow the shape of the dose curve; as a rule, active = well fitted curve in the direction sought with a large enough effect; inconclusive = small, poorly fitted or top-dose-only effect, or another doubt; inactive = no such curve, though single readings can be large; an effect the other way counts as inactive or inconclusive. % is scaled to controls: 0 for no effect and ±100 for the full control effect; potency is read from the fitted curve at half-maximal effect.

What do the screens show for `CCc1ccc(C(=O)OCC(=O)N(CC)c2c(N)n(Cc3ccccc3)c(=O)[nH]c2=O)cc1`?
TDP1 cell noCPT: 1%; DT40 TDP1 CPT: -5%; TDP1 block: -6%

How did CCc1ccc(C(=O)c2cncc(Br)c2)cc1 do in these assays?
TDP1 cell noCPT: 8.2µM*; RORg inh: inconclusive; VP16 counter: -10%; DT40 TDP1 CPT: 10µM*; TDP1 block: 0%

What do the screens show for `CCOC(=O)Cc1csc(NC(=O)/C=C\c2ccccc2)n1`?
TDP1 cell noCPT: inconclusive; RORg inh: 5%; VP16 counter: -5%; DT40 TDP1 CPT: inconclusive; TDP1 block: 0%

How did CCOC(=O)c1ccc(NC(=O)Cn2nnc(-c3ccccc3)n2)cc1 do in these assays?
TDP1 cell noCPT: inconclusive; RORg inh: 3%; VP16 counter: -7%; DT40 TDP1 CPT: inconclusive; TDP1 block: 3%

Results for c1ccc(Oc2nnc(-c3cccs3)c3ccccc23)cc1 ?
TDP1 cell noCPT: inconclusive; RORg inh: 28%; VP16 counter: 16%; DT40 TDP1 CPT: -2%; TDP1 block: 4%

Results for N#Cc1c(-c2c(Cl)cccc2Cl)noc1/C=C/Nc1ccc(C(=O)O)cc1 ?
TDP1 cell noCPT: -19%; RORg inh: -4%; VP16 counter: 7%; DT40 TDP1 CPT: -11%; TDP1 block: 8%

What do the screens show for `CCC(C)S(=O)(=O)c1oc(-c2ccc(F)cc2)nc1S(=O)(=O)c1ccc(F)cc1` (stereo not given)?
TDP1 cell noCPT: 1µM*; DT40 TDP1 CPT: 0.58µM*; TDP1 block: 5%

What do the screens show for `CCNC(=S)Nc1ccc(C)c(S(=O)(=O)Nc2ccccc2OC)c1`?
TDP1 cell noCPT: inconclusive; RORg inh: inconclusive; VP16 counter: -1%; DT40 TDP1 CPT: inconclusive

Results for COC(=O)C1CCN(C(=O)COC(=O)c2ccc(=O)n(Cc3ccccc3)n2)CC1 ?
TDP1 cell noCPT: -17%; DT40 TDP1 CPT: -6%

What do the screens show for `COc1cccc(C2(c3cccc(OC)c3)CC2C(=O)Nc2ccccc2Cl)c1` (stereo not given)?
TDP1 cell noCPT: 23µM*; RORg inh: 18%; VP16 counter: -6%; DT40 TDP1 CPT: inconclusive; TDP1 block: 1%

How did Cc1ccc(C)c(S(=O)(=O)NC(C)C(=O)Nc2ccc(-c3nc4ccccc4s3)cc2)c1 (stereo not given) do in these assays?
TDP1 cell noCPT: inconclusive; RORg inh: inconclusive; VP16 counter: -1%; DT40 TDP1 CPT: -2%; TDP1 block: 3%

Results for CSc1ccc(NC(=O)Nc2cc(C)ccn2)cc1 ?
TDP1 cell noCPT: -8%; RORg inh: 8.9µM*; VP16 counter: inconclusive; DT40 TDP1 CPT: 2%; TDP1 block: 4%

Results for C/C(=N/NC(=O)c1cc(C(C)C)[nH]n1)c1cccs1 ?
TDP1 cell noCPT: -10%; RORg inh: inconclusive; VP16 counter: -47%; DT40 TDP1 CPT: -26%; TDP1 block: 2%

Results for COc1ccc(C(=O)NCC(=O)OCc2c(Cl)cccc2Cl)cc1OC ?
TDP1 cell noCPT: 15µM*; DT40 TDP1 CPT: inconclusive; TDP1 block: -15%

What do the screens show for `COC(=O)Cn1c(=NC(=O)c2cc(OC)cc(OC)c2)sc2cc(OC)ccc21`?
TDP1 cell noCPT: inconclusive; RORg inh: inconclusive; VP16 counter: -12%; DT40 TDP1 CPT: inconclusive; TDP1 block: 1%

How did CCOC(=O)C(Oc1ccc2c(-c3ccccc3)cc(=O)oc2c1C)c1ccccc1 (stereo not given) do in these assays?
TDP1 cell noCPT: inconclusive; RORg inh: 8%; VP16 counter: -2%; DT40 TDP1 CPT: inconclusive; TDP1 block: -3%

Results for CCN(CC)CCCNC(=O)c1cc2c(-c3cccc(OC)c3)nn(C)c2s1 ?
TDP1 cell noCPT: 15µM*; RORg inh: -11%; VP16 counter: 0%; DT40 TDP1 CPT: inconclusive
